Results from PubChem BioAssay (NCI).
This is part of a sample that, as a whole, favours compounds with a hit. Of some 83,000 tested, about 20% had one in any assay.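 How to read the values: 0–100, growth inhibition (40 = 60% inhibited); 0, no net growth; -100 to 0, cell death (-40 = 40% of starting cells died; -100 = all dead).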 Values without a mark were called inactive. Active and inactive are the calls of the source. The calls were made as follows: active = growth percent below 10; inactive = the rest.

Experiments:
Assay in all cases: NCI-60 one-dose screen, 48 h (100 = growth as untreated, 0 = no growth, -100 = all killed)
Conditions in all cases: 10 µM unless noted
[1] = system: NCI-H23 lung
[2] = system: NCI-H226 lung
[3] = system: NCI-H322M lung
[4] = system: HOP-62 NSCLC
[5] = system: NCI-H460 lung
[6] = system: NCI-H522 lung
[7] = system: A549/ATCC NSCLC
[8] = system: 786-0 renal
[9] = system: COLO 205 colon
[10] = system: DU-145 prostate
[11] = system: K-562 leukemia
[12] = system: MALME-3M melanoma
[13] = system: MDA-MB-231 breast
[14] = system: RXF 393 renal
[15] = system: SF-268 CNS
[16] = system: SF-295 CNS
[17] = system: SF-539 CNS
[18] = system: UACC-257 melanoma
[19] = system: M14 melanoma

CC(C)CCC(=O)[C@@H](C)[C@H]1[C@@H](OC2OCC(O)C(O)C2NS(C)(=O)=O)C[C@H]2[C@@H]3CC=C4C[C@@H](O)CC[C@]4(C)[C@H]3CC[C@]12C (stereo partly drawn)
growth [1]: 56.8% | growth [2]: 52.4% | growth [3]: 68.5% | growth [4]: 8.62% (active) | growth [5]: 12.1% | growth [6]: 20.7% | growth [7]: 33.4% | growth [8]: -32% (active) | growth [9]: -0.62% (active) | growth [10]: 49% | growth [11]: 2.65% (active) | growth [12]: 8.83% (active) | growth [13]: 43.8% | growth [14]: -65.1% (active) | growth [15]: 9.17% (active) | growth [16]: -60.9% (active) | growth [17]: -41.2% (active) | growth [18]: -42.8% (active)

C=CCOC(=O)C1=C(C)NC2=C(C(=O)CC(C)(C)C2)C1c1ccc(OC)cc1 (stereo not drawn)
growth [1]: 104% | growth [2]: 98.4% | growth [3]: 95.7% | growth [4]: 90% | growth [5]: 106% | growth [6]: 82.8% | growth [7]: 98.3% | growth [8]: 97.8% | growth [9]: 109% | growth [10]: 110% | growth [11]: 90.4% | growth [12]: 104% | growth [13]: 92.8% | growth [14]: 105% | growth [15]: 94.1% | growth [16]: 105% | growth [17]: 108% | growth [18]: 96.2% | growth [19]: 96.8%

CC1OC(n2c3ccccc3c3c4c(c5c6ccccc6[nH]c5c32)C(=O)N(CCN[C@H]2CCC[C@@H]2N)C4=O)CC(O)C1O (stereo partly drawn)
growth [1]: 33.8% | growth [2]: 40.5% | growth [3]: 54.2% | growth [4]: 30.2% | growth [5]: 2.3% (active) | growth [6]: 16.9% | growth [7]: 25.2% | growth [8]: 50.2% | growth [9]: 11.5% | growth [10]: 44.5% | growth [11]: 10.2% | growth [12]: 45.3% | growth [13]: 37.5% | growth [14]: 63% | growth [15]: 33.5% | growth [16]: 25.6% | growth [17]: 35.3% | growth [18]: 54.9% | growth [19]: 36.1%

Cc1cc(C#Cc2ccc(C(C)(C)C)cc2)ccc1-n1c(/C=C/c2c(Cl)cccc2Cl)nc2ccccc2c1=O
growth [1]: 97.9% | growth [2]: 108% | growth [3]: 92.8% | growth [4]: 104% | growth [5]: 96.3% | growth [6]: 105% | growth [7]: 95.8% | growth [8]: 109% | growth [9]: 103% | growth [10]: 110% | growth [11]: 101% | growth [12]: 116% | growth [13]: 122% | growth [14]: 127% | growth [15]: 96.8% | growth [16]: 97.9% | growth [17]: 106% | growth [18]: 110%

CC1(C)CC(=O)c2cc3c(N)c(C(=O)Nc4ccc(Cl)cc4)sc3nc2C1
growth [1]: 105% | growth [2]: 108% | growth [3]: 114% | growth [4]: 108% | growth [5]: 109% | growth [6]: 95.8% | growth [7]: 97.6% | growth [8]: 98.7% | growth [9]: 117% | growth [10]: 103% | growth [11]: 107% | growth [12]: 119% | growth [13]: 115% | growth [14]: 116% | growth [15]: 125% | growth [16]: 100% | growth [17]: 114% | growth [18]: 91.4%

COc1cc(/C=C\c2cc(/C=C\c3ccc(O)c(OC)c3)n(C(=O)Nc3ccc(C(F)(F)F)cc3)n2)ccc1O
growth [1]: 51.3% | growth [2]: 82.7% | growth [3]: 82.7% | growth [4]: 62.9% | growth [5]: 18.3% | growth [6]: 7.32% (active) | growth [7]: 43% | growth [8]: 20.1% | growth [9]: 51.3% | growth [10]: 47.6% | growth [11]: 9.45% (active) | growth [12]: 52.3% | growth [13]: 54.8% | growth [14]: 22.7% | growth [15]: 37.1% | growth [16]: 83.4% | growth [17]: 29% | growth [18]: 25% | growth [19]: 29.5%

O=C1C(Cl)=C(Nc2cccc3ccccc23)C(=O)c2ccccc21
growth [1]: 73.6% | growth [2]: 87.8% | growth [3]: 83.1% | growth [4]: 84.9% | growth [5]: 90.7% | growth [6]: 44.7% | growth [7]: 87.9% | growth [8]: 90% | growth [9]: 88.9% | growth [10]: 111% | growth [11]: 26.6% | growth [12]: 53.4% | growth [13]: 57.5% | growth [14]: 120% | growth [15]: 85.5% | growth [16]: 95.1% | growth [17]: 107% | growth [18]: 74.7% | growth [19]: 87.8%

CCC1N=C(N)N=C(N)N1c1ccc(Cl)cc1 (stereo not drawn)
growth [1]: 89.4% | growth [2]: 96.5% | growth [3]: 90.4% | growth [4]: 102% | growth [5]: 39.1% | growth [6]: 90.9% | growth [7]: 38% | growth [8]: 58.6% | growth [9]: 121% | growth [10]: 105% | growth [11]: 57.1% | growth [12]: 61.6% | growth [13]: 99.5% | growth [14]: 89.3% | growth [15]: 77.2% | growth [16]: 88.9% | growth [17]: 109% | growth [18]: 88.1% | growth [19]: 79.7%

CN(C)c1nc(-c2cccs2)n2nc(-c3ccc(Cl)cc3)cc2n1
growth [1]: 61.9% | growth [2]: -25.5% (active) | growth [3]: 11.8% | growth [4]: -39.5% (active) | growth [5]: -1.56% (active) | growth [6]: 39.9% | growth [7]: 10.9% | growth [8]: -40.7% (active) | growth [9]: 39.1% | growth [10]: 72.2% | growth [11]: 73.7% | growth [12]: 57.6% | growth [13]: 19.3% | growth [14]: 13.3% | growth [15]: 55% | growth [16]: -5.01% (active) | growth [17]: 47.5% | growth [18]: 79.6%

CN(C)CCCN1c2ccccc2CCc2ccccc21
growth [1]: 129% | growth [2]: 104% | growth [3]: 108% | growth [4]: 82.2% | growth [5]: 113% | growth [6]: 88.2% | growth [7]: 95.8% | growth [8]: 95.7% | growth [9]: 78% | growth [10]: 113% | growth [11]: 94.9% | growth [12]: 151% | growth [13]: 79% | growth [14]: 78.6% | growth [15]: 95.1% | growth [16]: 106% | growth [17]: 117% | growth [18]: 103%

COC(=O)c1ccc2c(c1)nc(-c1cc3ccccc3[nH]c1=O)n2-c1cc(C(C)(C)C)[nH]n1
growth [1]: 44.7% | growth [2]: 90.4% | growth [3]: 77% | growth [4]: 66.5% | growth [5]: 45.4% | growth [6]: -2.05% (active) | growth [7]: 81.5% | growth [8]: 33.3% | growth [9]: 71.6% | growth [10]: 83.7% | growth [11]: 32.2% | growth [12]: 96.2% | growth [13]: 68.4% | growth [14]: 89.9% | growth [15]: 72.8% | growth [16]: 93.8% | growth [17]: 92.6% | growth [18]: 78.5%

Cc1ccc(NC(=O)c2cc(NCc3cc(O)ccc3O)ccc2O)cc1
growth [1]: 92.9% | growth [2]: 95.4% | growth [3]: 101% | growth [4]: 97.9% | growth [5]: 102% | growth [6]: -27.5% (active) | growth [7]: 80.5% | growth [8]: 101% | growth [9]: 105% | growth [10]: 106% | growth [11]: 70.9% | growth [12]: 97.9% | growth [13]: 78.5% | growth [14]: 87.5% | growth [15]: 83.5% | growth [16]: 116% | growth [17]: 84.3% | growth [18]: 78.9% | growth [19]: 107%

O=C1Nc2ccccc2/C1=C\c1nc(C2CCN(S(=O)(=O)c3ccc(F)cc3)CC2)n2ccccc12
growth [1]: 42% | growth [2]: 41.2% | growth [3]: 55.5% | growth [4]: 47.8% | growth [5]: 65% | growth [6]: 16.5% | growth [7]: 68.1% | growth [8]: -3.81% (active) | growth [9]: 79.1% | growth [10]: 57.1% | growth [11]: 56.9% | growth [12]: 3.9% (active) | growth [13]: 32.8% | growth [14]: 16.6% | growth [15]: 14.2% | growth [16]: 46.5% | growth [17]: 27.4% | growth [18]: 72%

CC(C)(C)[Si](C)(C)OC1[C@@H](O[Si](C)(C)C(C)(C)C)[C@@H](CNC(=O)NC(=O)NC(=O)CCl)O[C@H]1n1cnc2c(NC(=O)Nc3ccccc3)ncnc21 (stereo partly drawn)
growth [1]: -35.6% (active) | growth [2]: 88.2% | growth [3]: 103% | growth [4]: 36.7% | growth [5]: 43.5% | growth [6]: -78.6% (active) | growth [7]: 55.8% | growth [8]: 26.6% | growth [9]: 57.1% | growth [10]: 87.5% | growth [11]: 47.1% | growth [12]: -78.7% (active) | growth [13]: -28.3% (active) | growth [14]: 21.9% | growth [15]: 47.1% | growth [16]: -20.6% (active) | growth [17]: 82.7% | growth [18]: 97.8%

CCOC(=O)c1ccc(NC(=O)CSC(N)=O)cc1
growth [1]: 95.8% | growth [2]: 116% | growth [3]: 112% | growth [4]: 113% | growth [5]: 101% | growth [6]: 72.8% | growth [7]: 98% | growth [8]: 86.6% | growth [9]: 98.3% | growth [10]: 114% | growth [11]: 103% | growth [12]: 145% | growth [13]: 95.9% | growth [14]: 129% | growth [15]: 110% | growth [16]: 101% | growth [17]: 96.4% | growth [18]: 107%

Cc1cccc(N=NC(=S)NNc2cccc(C)c2)c1
growth [1]: 102% | growth [2]: 101% | growth [3]: 101% | growth [4]: 101% | growth [5]: 112% | growth [6]: 95.4% | growth [7]: 105% | growth [8]: 111% | growth [9]: 116% | growth [10]: 122% | growth [11]: 105% | growth [12]: 108% | growth [13]: 93.5% | growth [14]: 115% | growth [15]: 135% | growth [16]: 104% | growth [17]: 108% | growth [18]: 105%

C(=Nc1ccc(-c2ccc(N=Cc3ccccc3)cc2)cc1)c1ccccc1
growth [1]: 101% | growth [2]: 97.4% | growth [3]: 103% | growth [4]: 101% | growth [5]: 116% | growth [6]: 70% | growth [7]: 93.8% | growth [8]: 104% | growth [9]: 117% | growth [10]: 118% | growth [11]: 95.4% | growth [12]: 94.6% | growth [13]: 88.2% | growth [14]: 113% | growth [15]: 105% | growth [16]: 99.2% | growth [17]: 107% | growth [18]: 109% | growth [19]: 104%
